Screen size: about 1,400 compounds; about 560 (40%) were called active. The set was probably picked from earlier hits. Some of the results follow. Unmarked numbers belong to inactive results.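 How the source made its calls: active means mean inhibition over duplicate tests at 10 µM above 50%; inactive means the rest.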
experiment: ASC/caspase-1 reporter retest in S. cerevisiae at one dose, specificity check for NALP1 project (AID 488857); settings: S. cerevisiae ASC/Caspase-1, beta-galactosidase luminescence, 24 h; at 10 µM; active compounds read high

Q: With Cc1cccc(N=C2NC(=O)/C(=C\c3cccs3)S2)c1 as the molecule, how does the inhibition read?
A: 62.8% (active)

Q: For O=C(Nc1cc(N2CCOCC2)ncn1)NC1(C(F)(F)F)Oc2ccc(Cl)cc2O1 (stereo unspecified), which inhibition is on record?
A: 36.8%

Q: For O=C1CSC(=S)N1c1ccc(O)cc1, which inhibition is on record?
A: 98.2% (active)

Q: Which inhibition does the source give for CC1CCN(c2nc(CN3CCCCC3)nc3scc(-c4ccccc4)c23)CC1 here?
A: 65.8% (active)

Q: Which inhibition does the source give for O=c1cc(-c2ccccc2)[nH]c2nc3ccccc3n12 here?
A: 44.1%

Q: With O=C(Nc1nc2ccccc2s1)C1c2ccccc2Oc2ccccc21 as the molecule, how does the inhibition read?
A: 39.3%

Q: Which inhibition does the source give for CN(C)C(=N)c1n[nH]nc1SCc1ccccc1 here?
A: 27.9%

Q: With CCCCN(Cc1ccccc1)C(=O)C1CCN(Cc2sccc2C)CC1 as the molecule, how does the inhibition read?
A: 45.2%

Q: With Cc1cccc(C(=O)NNC(=O)CN2C(=O)c3ccccc3C2=O)c1 as the molecule, how does the inhibition read?
A: 32.6%

Q: Which inhibition does the source give for O=C(CSCc1ccc(F)cc1)NCc1ccco1 here?
A: 47.5%

Q: For Cc1cc(C(=O)COC(=O)c2ccc[nH]c2=O)c(C)n1-c1ccc(F)cc1, which inhibition is on record?
A: 52.3% (active)

Q: For CN(C#N)c1nc(Cl)nc(Nc2cccc(Cl)c2)n1, which inhibition is on record?
A: 28.1%

Q: With Cc1sc(-c2ccncc2)nc1OC(=O)c1ccccc1 as the molecule, how does the inhibition read?
A: 36.9%

Q: With CC1(C)NC(=O)N(CCCCOc2ccc3ccccc3c2Cl)C1=O as the molecule, how does the inhibition read?
A: 48.8%

Q: Which inhibition does the source give for O=C(COc1cccc2ccccc12)N1CCN(c2ccccc2)CC1 here?
A: 52% (active)

Q: With COC(=O)c1ccccc1SC1CC(=O)N(c2cccc(C)c2)C1=O (stereo unspecified) as the molecule, how does the inhibition read?
A: 37.6%

Q: For Cc1ccc(S(=O)(=O)N[C@@H](Cc2ccccc2)C(=O)CCl)cc1, which inhibition is on record?
A: -4.2%

Q: Which inhibition does the source give for Cn1cc(C(=O)NCc2ccc(F)cc2)c(=O)c2cc(S(=O)(=O)N3CCCCC3)ccc21 here?
A: 34.4%

Q: With O=S(=O)(Nc1ccc(Oc2ncccn2)c(Cl)c1)c1ccc(F)cc1 as the molecule, how does the inhibition read?
A: 32.6%

Q: With CCOc1ccccc1C(=O)OCC(=O)Nc1ccc(N2CCCCC2)cc1 as the molecule, how does the inhibition read?
A: 67.3% (active)

Q: With Cc1nc(-c2ccccc2)cn2c1nc1ccccc12 as the molecule, how does the inhibition read?
A: 59.9% (active)

Q: For CCOC(=O)c1c(NC2OC(=O)c3c2ccc(OC)c3OC)sc(C(=O)OC(C)(C)C)c1C (stereo unspecified), which inhibition is on record?
A: 65.2% (active)

Q: For Cc1cc(C)c([C@@H]2C[C@H]3CN(C4CCCC4)C(=O)[C@]34CCCN24)c(-n2cccn2)c1, which inhibition is on record?
A: 36.2%

Q: Which inhibition does the source give for C1=CC2CC1CC2CN1CCN(Cc2ccccc2)CC1 (stereo unspecified) here?
A: 48.8%

Q: With CCOC(=O)c1ccc(NC(=O)c2nccnc2C(=O)O)cc1 as the molecule, how does the inhibition read?
A: 38.5%

Q: For O=C(O)C1(c2ccccc2)CCN(S(=O)(=O)c2ccc(Br)cc2)CC1, which inhibition is on record?
A: 29.4%

Q: With C#CCN(C)CCCOc1ccc(Cl)cc1Cl as the molecule, how does the inhibition read?
A: 54% (active)

Q: For CCN1CCN(C(=O)N[C@@H](C(=O)N[C@@H]2C(=O)N3[C@@H]2SC(C)(C)[C@@H]3C(=O)O)c2ccccc2)C(=O)C1=O, which inhibition is on record?
A: 39.1%

Q: With Cc1ccc(N/C=C/C(=O)C(C)(C)C)c(O)c1 as the molecule, how does the inhibition read?
A: 34.2%

Q: For O=C(N/N=C/c1ccc2c(c1)OCO2)c1cccs1, which inhibition is on record?
A: 68.9% (active)

Q: With Clc1ccc(SCCCCN2CCOCC2)cc1 as the molecule, how does the inhibition read?
A: 36.5%

Q: With O=C(c1ccc2c(Cl)c3c(nc2c1)CCCC3)N1CCN(c2ccc(F)cc2)CC1 as the molecule, how does the inhibition read?
A: 61.5% (active)

Q: For CCCc1nc2ccc(NC(=O)c3ccco3)cc2c(=O)n1Cc1ccccc1Cl, which inhibition is on record?
A: 40.2%

Q: For O=C(c1ccc(Br)s1)N1CCN(C/C=C/c2ccccc2)CC1, which inhibition is on record?
A: 55.4% (active)

Q: Which inhibition does the source give for CCC(C)c1ccc(OCCn2ccnc2)cc1 (stereo unspecified) here?
A: 73.5% (active)

Q: Which inhibition does the source give for Cc1ccccc1Nc1cc(C)c2c(O)cccc2n1 here?
A: 77.8% (active)

Q: With O=C(CSc1nnnn1C1CCCCC1)N1c2ccccc2Sc2ccccc21 as the molecule, how does the inhibition read?
A: 39.5%

Q: With Cc1[nH]n(-c2ccccc2)c(=O)c1C(C[N+](=O)[O-])c1ccc(Cl)cc1 (stereo unspecified) as the molecule, how does the inhibition read?
A: 87.4% (active)

Q: Which inhibition does the source give for CN1CCC(Oc2ccc(Sc3ccccc3)cc2)CC1 here?
A: 40.5%

Q: With CC(NC(=O)/C(C#N)=C/c1ccc([N+](=O)[O-])o1)c1ccccc1 (stereo unspecified) as the molecule, how does the inhibition read?
A: 36.7%

Q: Which inhibition does the source give for Cc1ccc(S(=O)(=O)c2nc(Nc3ccccc3)sc2Cl)cc1 here?
A: 69.3% (active)

Q: For O=[N+]([O-])c1ccc(NC(=S)NCCc2ccc(F)cc2)cc1, which inhibition is on record?
A: 96.3% (active)

Q: With COc1ccc(NC(=O)c2ccc(C)cc2)c(OC)c1 as the molecule, how does the inhibition read?
A: 36.7%

Q: With CCOc1ccc(C(=O)NC(=S)Nc2ccccc2N2CCCCC2)cc1[N+](=O)[O-] as the molecule, how does the inhibition read?
A: 62.5% (active)

Q: With O=S(=O)(NC1CCCCC1)c1ccc(F)c2ccccc12 as the molecule, how does the inhibition read?
A: 57.7% (active)

Q: Which inhibition does the source give for CCN(C(=O)[C@@H]1CCCN1C(=O)c1cccs1)c1nc2cc(Cl)ccc2s1 here?
A: 62.6% (active)

Q: For CN(C)S(=O)(=O)c1cccc2c1C(=O)c1ccccc1C2=O, which inhibition is on record?
A: 44.5%

Q: With O=[N+]([O-])c1cc(Cc2ccccc2)cc(C=Nc2ccc(N3CCOCC3)cc2)c1O as the molecule, how does the inhibition read?
A: 51.5% (active)

Q: Which inhibition does the source give for O=C(Nc1ccc(Nc2ccccc2)cc1)C(Cl)Cl here?
A: 76.3% (active)

Q: Which inhibition does the source give for Cc1nc2c(ccc3c2ccc2nc(C)sc23)s1 here?
A: 38.2%

Q: For Cc1onc(-c2ccccc2Cl)c1C(=O)N1C=CC(C(F)(F)F)=NCC1, which inhibition is on record?
A: 77.5% (active)

From PubChem BioAssay AID488857 (Sanford-Burnham Center for Chemical Genomics, 2010)
